Results as given in PubChem BioAssay (Tox21).
Results filed as inconclusive are left out. The source made the active and inactive calls. Unless noted, calls come from the whole dose curve; as a rule, active = well fitted curve in the direction sought with a large enough effect in the repeat runs; inconclusive = weak or mixed curves; inactive = no such curve, though single readings can be large; an effect the other way counts as inactive or inconclusive.

Key:
[1] = qHTS assay for small molecules that induce genotoxicity in human embryonic kidney cells expressing luciferase-tagged ATAD5 (AID 651632); note: nearly all actives have a fitted effect of over 15% in size
Outline: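 Luminescent reporter readout, HEK293T ATAD5-luc line: 16 hr drug exposure (37C, 5% CO2) followed by Amplite, 30 min RT.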

[2] = qHTS assay for small molecule agonists of the p53 signaling pathway - cell viability (AID 651633; calls by dose curve;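 note: p53RE-bla HCT reporter cells with a stable beta-lactamase p53 reporter; series mostly up to about 83 µM; nearly all actives have a fitted effect of over 30% in size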)
Outline: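 p53RE-bla cells, seeded at 4,000 per well and rested 5 h at 37 C/5% CO2, received compounds in DMSO for 16 h at 37 C. CellTiter-Glo was then added, and luminescence was read after 30 min at room temperature to gauge cytotoxicity.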

[3] = qHTS assay for small molecules that induce genotoxicity in human embryonic kidney cells expressing luciferase-tagged ATAD5 - cell viability (AID 651634; calls by dose curve; note: nearly all actives have a fitted effect of over 25% in size)
Outline: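 Viability read: CellTiter-Fluor fluorescence, 30 min at 37C. Cells: HEK293T, luciferase-tagged ATAD5. Exposure: 15.5 hr, 37C, 5% CO2, compound or DMSO vehicle.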

[4] = qHTS assay for small molecule disruptors of the mitochondrial membrane potential - cell viability (AID 720634; calls by dose curve;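 note: human HepG2 liver cancer cells; series mostly up to about 83 µM; nearly all actives have a fitted effect of over 20% in size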)
Outline: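 HepG2, 1 hr compound, 37 C. ATP luminescence via CellTiter-Glo, 30 min RT, same well as m-MPI.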

[5] = qHTS assay to test for compound auto fluorescence at 590 nm (red) in HepG2 cells (AID 720674)
Outline: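 Compound auto-fluorescence is scored relative to Rose Bengal sodium, measured at 540/590 nm in live HepG2 cultures after 1 hr compound contact (37 C, 5% CO2).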

[6] = qHTS assay to test for compound auto fluorescence at 535 nm (green) in HepG2 cells (AID 720675)
[7] = qHTS assay to test for compound auto fluorescence at 460 nm (blue) in HEK293 cells (AID 720678)
Outline: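 HEK293 cells (2,000 per well, medium with 10% dialyzed FBS) attached for 4-5 hr at 37C, then received compound and stood overnight at 37C, 5% CO2. Blue fluorescence was read at Ex/Em 405/460 nm and expressed relative to triamterene.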

[8] = qHTS assay to test for compound auto fluorescence at 590 nm (red) in HEK293 cells (AID 720679)
Outline: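 HEK293 cells (2,000/well, medium with 10% dialyzed FBS) attached for 4-5 hr at 37C, received 23 nL compound and were incubated overnight at 37C, 5% CO2. Red fluorescence was then read at 540/590nm Ex/Em, referenced to Rose Bengal sodium.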

[9] = qHTS assay to test for compound auto fluorescence at 535 nm (green) in HEK293 cells (AID 720680)
[10] = qHTS assay to test for compound auto fluorescence at 460 nm (blue) in HEK293 cell free culture (AID 720681)
Outline: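 Test compounds were pinned into cell-free culture medium (DMEM with 10% FBS) and fluorescence was read directly at Ex/Em 405/460 nm. Signals were expressed as fluorescence equivalents of triamterene, with DMSO vehicle as control.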

[11] = qHTS assay to test for compound auto fluorescence at 535 nm (green) in HEK293 cell free culture (AID 720682)
Outline: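 Green-channel intensity (Ex/Em 485/535 nm) was recorded from compound-treated wells containing only DMEM with 10% FBS. Fluorescein provided the equivalency standard.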

[12] = qHTS assay to test for compound auto fluorescence at 590 nm (red) in HEK293 cell free culture (AID 720683)
Outline: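 Tox21 10K library compounds were pinned into cell-free DMEM with 10% FBS and fluorescence was read at excitation 540 nm. Activity is expressed as Rose Bengal sodium equivalency.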

[13] = qHTS assay to test for compound auto fluorescence at 590 nm (red) in HepG2 cell free culture (AID 720684)
Outline: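 Red fluorescence (540 nm excitation, 590 nm emission) was measured after compound transfer into cell-free MEM supplemented with 10% FBS. Values are equivalencies against Rose Bengal sodium.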

[14] = qHTS assay to test for compound auto fluorescence at 460 nm (blue) in HepG2 cell free culture (AID 720685)
Outline: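 Compound (23 nL) or DMSO pinned into cell-free MEM with 10% FBS; blue fluorescence read at 405/460 nm excitation/emission, expressed as auto-fluorescence equivalency to triamterene.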

[15] = qHTS assay to test for compound auto fluorescence at 535 nm (green) in HepG2 cell free culture (AID 720686)
[16] = qHTS assay to test for compound auto fluorescence at 460 nm (blue) in HepG2 cells (AID 720687)
Outline: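 Cells (2,000/well in MEM with 10% FBS) attached overnight at 37 C, then were exposed to compound or DMSO for 1 hr at 37 C, 5% CO2. Fluorescence read at Ex/Em 405/460 nm, expressed as triamterene-equivalent signal.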

[17] = target: Glucocorticoid receptor (Homo sapiens) (UniProt P04150); assay: qHTS assay to identify small molecule agonists of the glucocorticoid receptor (GR) signaling pathway (AID 720691; active = well fitted activation curve with a large enough effect in the signal ratio in the repeat runs, not every such curve was filed as active; the % refers to the signal ratio)
Chain of Glucocorticoid receptor (Homo sapiens) (P04150 whole entry, looked up): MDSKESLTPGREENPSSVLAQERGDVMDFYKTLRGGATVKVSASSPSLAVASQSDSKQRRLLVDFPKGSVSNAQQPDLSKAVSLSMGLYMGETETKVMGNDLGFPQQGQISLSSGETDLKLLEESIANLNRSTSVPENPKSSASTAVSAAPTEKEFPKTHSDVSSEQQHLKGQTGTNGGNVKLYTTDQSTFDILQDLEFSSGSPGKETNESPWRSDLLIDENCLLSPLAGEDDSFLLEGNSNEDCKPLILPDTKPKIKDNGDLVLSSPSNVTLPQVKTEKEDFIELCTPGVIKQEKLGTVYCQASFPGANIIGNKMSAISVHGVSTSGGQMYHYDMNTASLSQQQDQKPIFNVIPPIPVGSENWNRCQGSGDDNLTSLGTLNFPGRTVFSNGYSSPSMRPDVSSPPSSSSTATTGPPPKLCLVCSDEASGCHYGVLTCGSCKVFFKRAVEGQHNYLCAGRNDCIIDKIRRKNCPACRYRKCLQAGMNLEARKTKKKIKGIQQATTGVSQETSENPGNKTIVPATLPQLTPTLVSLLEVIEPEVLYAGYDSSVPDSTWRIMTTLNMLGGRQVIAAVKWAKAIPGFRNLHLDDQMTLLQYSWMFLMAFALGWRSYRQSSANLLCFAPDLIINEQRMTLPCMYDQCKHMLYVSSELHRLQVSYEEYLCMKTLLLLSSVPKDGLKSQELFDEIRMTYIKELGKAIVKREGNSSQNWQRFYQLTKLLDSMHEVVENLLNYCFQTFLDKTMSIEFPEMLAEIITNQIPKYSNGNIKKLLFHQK
Outline: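 qHTS in GR-bla HeLa cells: 4 h settling at 37 C/5% CO2, 18 h compound incubation at 37 C, 2 h LiveBLAzer B/G FRET substrate at room temperature, fluorescence intensity measured.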

[18] = target: Glucocorticoid receptor (Homo sapiens) (UniProt P04150); assay: qHTS assay to identify small molecule antagonists of the glucocorticoid receptor (GR) signaling pathway (AID 720692; active = well fitted inhibition curve with a large enough effect in the signal ratio in the repeat runs, not every such curve was filed as active; the % refers to the signal ratio)
Outline: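 Inhibition of glucocorticoid signalling is measured in HeLa cells with a GRE-controlled beta-lactamase reporter; cells are co-treated with compound and 5 nM dexamethasone (final) for 18 h before FRET substrate readout.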

[19] = qHTS assay for small molecule disruptors of the mitochondrial membrane potential (AID 720635)
Outline: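 HepG2 cells (2,000/well) attached overnight at 37C, then took compound for 1 hr at 37C, 5% CO2. Mito-MPS dye was added for 30 min; fluorescence was read at 490/535 nm (monomers) and 540/590 nm (aggregates).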
% is set by controls: 0 for no effect and ±100 for the full control effect.

ONc1ccccc1
inactive: outcome [1] | outcome [2] | Potency [3] | outcome [4] | outcome [5] | outcome [6] | outcome [7] | outcome [8] | outcome [9] | outcome [10] | outcome [11] | outcome [12] | outcome [13] | outcome [14] | outcome [15] | outcome [16] | Potency [17] | outcome [18]

CC(O)CC(C)O (stereo not given)
inactive: outcome [1] | outcome [2] | Potency [3] | outcome [4] | outcome [5] | outcome [6] | outcome [7] | outcome [8] | outcome [9] | outcome [10] | outcome [11] | outcome [12] | outcome [13] | outcome [14] | outcome [15] | outcome [16] | Potency [17] | outcome [18]

C/C=C(\C)C(=O)OCCc1ccccc1
inactive: outcome [1] | outcome [2] | Potency [3] | outcome [4] | outcome [5] | outcome [6] | outcome [7] | outcome [8] | outcome [9] | outcome [10] | outcome [11] | outcome [12] | outcome [13] | outcome [14] | outcome [15] | Potency [17] | outcome [18]

O=C1CCC(=O)N1Cl
inactive: outcome [1] | outcome [2] | Potency [3] | outcome [4] | outcome [5] | outcome [6] | outcome [7] | outcome [8] | outcome [9] | outcome [10] | outcome [11] | outcome [12] | outcome [13] | outcome [14] | outcome [15] | outcome [16] | Potency [17] | outcome [18]

O=C(O)CNC(=O)CNC(=O)CNC(=O)CSC(=O)c1ccccc1
inactive: outcome [1] | outcome [2] | Potency [3] | outcome [4] | Potency [19] | outcome [5] | outcome [6] | outcome [7] | outcome [8] | outcome [9] | outcome [10] | outcome [11] | outcome [12] | outcome [13] | outcome [14] | outcome [15] | Potency [17]

CCCC(=O)OC/C=C(\C)CCC=C(C)C
inactive: outcome [1] | outcome [2] | Potency [3] | outcome [4] | outcome [5] | outcome [6] | outcome [7] | outcome [8] | outcome [9] | outcome [10] | outcome [11] | outcome [12] | outcome [13] | outcome [14] | outcome [15] | Potency [17] | outcome [18]

C=C(C)C1CC=C(C)C(=O)C1 (stereo not given)
inactive: outcome [1] | outcome [2] | Potency [3] | outcome [4] | outcome [5] | outcome [6] | outcome [7] | outcome [8] | outcome [9] | outcome [10] | outcome [11] | outcome [12] | outcome [13] | outcome [14] | outcome [15] | Potency [17]

C[C@H]1[C@@H](c2ccccc2)NC(=O)N1C
inactive: outcome [1] | outcome [2] | Potency [3] | outcome [4] | outcome [5] | outcome [6] | outcome [7] | outcome [8] | outcome [9] | outcome [10] | outcome [11] | outcome [12] | outcome [13] | outcome [14] | outcome [15] | outcome [16]

N#Cc1ccccc1O
inactive: outcome [1] | outcome [2] | Potency [3] | outcome [4] | outcome [5] | outcome [6] | outcome [7] | outcome [8] | outcome [9] | outcome [10] | outcome [11] | outcome [12] | outcome [13] | outcome [14] | outcome [15] | outcome [16] | Potency [17]

CC(C)[C@H]1CC[C@H](C)C[C@@H]1O
inactive: outcome [1] | outcome [2] | Potency [3] | outcome [4] | Potency [19] | outcome [5] | outcome [6] | outcome [7] | outcome [8] | outcome [9] | outcome [11] | outcome [12] | outcome [13] | outcome [14] | outcome [15]

Cc1c(NC(=O)c2cccnc2)c(=O)n(-c2ccccc2)n1C
inactive: outcome [1] | outcome [2] | Potency [3] | outcome [4] | Potency [19] | fluorescence, relative to Rose Bengal [5] 0.269% [at 18.6 µM] | fluorescence, % of fluorescein control [6] -0.0361% [at 18.6 µM] | fluorescence, % of triamterene [7] -0.0133% [at 18.6 µM] | fluorescence, % of fluorescent control [8] 0.237% [at 18.6 µM] | fluorescence, % of fluorescein [9] -0.0295% [at 18.6 µM] | fluorescence, % of fluorescent control [10] -0.0145% [at 18.6 µM] | activity change [11] 0.0113% [at 18.6 µM] | fluorescence, % of fluorescent control [12] -0.0161% [at 18.6 µM] | fluorescence, % of Rose Bengal [13] 0.102% [at 18.6 µM] | fluorescence, % of fluorescent control [14] -0.005% [at 18.6 µM] | fluorescence, % of fluorescein control [15] -0.0688% [at 18.6 µM] | fluorescence, % of fluorescent control [16] 0.0214% [at 18.6 µM] | Potency [17] | outcome [18]

CCC(C)OC(C)CC (stereo not given)
inactive: outcome [1] | outcome [2] | Potency [3] | outcome [4] | Potency [19] | outcome [5] | outcome [6] | outcome [7] | outcome [8] | outcome [9] | outcome [11] | outcome [12] | outcome [13] | outcome [14] | outcome [15] | outcome [16] | Potency [17] | outcome [18]

O=C(CCCCC(=O)Nc1c(I)cc(I)c(C(=O)O)c1I)Nc1c(I)cc(I)c(C(=O)O)c1I
inactive: outcome [1] | outcome [2] | Potency [3] | outcome [4] | Potency [19] | outcome [5] | outcome [6] | outcome [7] | outcome [8] | outcome [9] | outcome [10] | outcome [11] | outcome [12] | outcome [13] | outcome [14] | outcome [15] | outcome [16] | Potency [17] | outcome [18]
